# Test results reported in PubChem BioAssay (NCATS).
# Records with an inconclusive call do not appear. A call without a number means that no potency is given here. Active and inactive are the calls of the source. Calls come from the whole dose curve; as a rule, active = well fitted inhibition curve with a large enough effect; inconclusive = small, poorly fitted or top-dose-only effect; inactive = flat fitted curve, though single readings scatter.
# Target: Ubiquitin carboxyl-terminal hydrolase 1 (Homo sapiens) (UniProt O94782)
# Assay: Inhibitors of USP1/UAF1: Pilot qHTS (AID 504865);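 note: rhodamine fluorescence freed from ubiquitin-rhodamine substrate followed over time; top concentration of the series differs between compounds; nearly all actives have a fitted effect of over 35% in size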
# Details: purified USP1/UAF1, Ub-rhodamine cleavage fluorescence; series mostly up to 114 µM
# Summary of the method: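 Enzyme-free wells gave the negative control, while test wells held 1nM USP1/UAF1 preincubated with compound for 15 min at room temperature. Ub-Rho at 150nM final started the reaction, and fluorescence at 480/540 nm was recorded kinetically.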
# Chain of Ubiquitin carboxyl-terminal hydrolase 1 (Homo sapiens) (O94782 whole entry, looked up): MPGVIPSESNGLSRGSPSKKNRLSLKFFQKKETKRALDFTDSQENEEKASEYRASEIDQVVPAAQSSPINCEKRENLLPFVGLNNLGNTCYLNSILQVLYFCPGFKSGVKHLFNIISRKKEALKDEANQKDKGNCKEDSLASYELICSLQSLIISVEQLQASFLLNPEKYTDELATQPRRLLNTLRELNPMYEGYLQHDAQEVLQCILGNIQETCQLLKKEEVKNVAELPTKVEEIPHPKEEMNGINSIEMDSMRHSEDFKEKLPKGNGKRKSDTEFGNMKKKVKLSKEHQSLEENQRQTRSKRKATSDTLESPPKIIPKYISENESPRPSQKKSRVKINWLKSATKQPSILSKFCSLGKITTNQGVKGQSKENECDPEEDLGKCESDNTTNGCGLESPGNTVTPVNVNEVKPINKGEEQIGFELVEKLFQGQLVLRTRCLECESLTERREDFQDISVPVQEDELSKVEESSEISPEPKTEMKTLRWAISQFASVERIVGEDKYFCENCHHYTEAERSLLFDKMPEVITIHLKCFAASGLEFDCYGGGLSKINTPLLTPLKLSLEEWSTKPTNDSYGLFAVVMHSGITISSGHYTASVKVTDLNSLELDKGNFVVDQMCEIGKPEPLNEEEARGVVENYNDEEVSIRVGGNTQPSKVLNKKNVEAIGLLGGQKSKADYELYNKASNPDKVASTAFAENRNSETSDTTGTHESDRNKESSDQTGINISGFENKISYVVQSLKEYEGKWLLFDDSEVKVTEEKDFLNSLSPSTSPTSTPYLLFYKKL
row,SMILES,Potency
1,COc1ccc(/C=N/NC(=O)c2ccncc2)cc1OC,inactive
2,Cc1ccc(-c2ncc(Cl)cc2-c2ccc(S(C)(=O)=O)cc2)cn1,inactive
3,c1ccc(CC2=NCCN2)cc1,inactive
4,CN1CCC[C@@H]1CCO[C@](C)(c1ccccc1)c1ccc(Cl)cc1,inactive
5,CCNC(=O)/C=C/c1cccc(Br)c1,inactive
6,CN(C)CCOC(c1ccc(Cl)cc1)c1ccccn1 (stereo not given),inactive
7,CN1CCC(OC(c2ccccc2)c2ccccc2)CC1,inactive
8,CCCCNC(=O)NS(=O)(=O)c1ccc(N)cc1,inactive
9,Cc1cc(-c2ccccc2)nnc1NCCN1CCOCC1,inactive
10,O=C(O)P(=O)(O)O,inactive
11,CC(=O)OCC(=O)[C@H]1CC[C@H]2[C@@H]3CCC4=CC(=O)CC[C@]4(C)[C@H]3CC[C@]12C,inactive
12,C/C=C/c1ccc(O)c(OC)c1,inactive
13,COc1ccc(C(=O)c2ccccc2)c(O)c1,inactive
14,CN(C)CCN1C(=O)c2ccccc2N(C)c2ccccc21,inactive
15,CCc1ccc(C(=O)C(C)CN2CCCCC2)cc1 (stereo not given),inactive
16,CC(=O)Oc1ccc(C)cc1,inactive
17,CCCCCCCC/C=C\CCCCCCCCN,inactive
18,CC(C)(C)NC[C@H](O)COc1cccc2c1CCCC2=O,inactive

row,SMILES,Potency
1,Cc1cccc(C)c1NC(=O)CN1CCCC1,inactive
2,Cc1cc2c(OCC(CNC(C)(C)C)OC(=O)c3ccccc3)cccc2[nH]1 (stereo not given),inactive
3,NS(=O)(=O)Cc1noc2ccccc12,inactive
4,O=[N+]([O-])c1cccc(S(=O)(=O)NCCNS(=O)(=O)c2cccc([N+](=O)[O-])c2)c1,inactive
5,CC1CCc2c(N3CCC(O)CC3)c(F)cc3c(=O)c(C(=O)O)cn1c23 (stereo not given),inactive
6,CC(=O)NO,inactive
7,Cc1ccc(O)c([C@H](CCN(C(C)C)C(C)C)c2ccccc2)c1,inactive
8,NC(=O)C1(N2CCCCC2)CCN(CCCC(=O)c2ccc(F)cc2)CC1,inactive
9,Cc1c(-c2ccccc2)oc2c(C(=O)OCCN3CCCCC3)cccc2c1=O,inactive
10,CCN(CC)CCOc1ccccc1C(=O)CCc1ccccc1,inactive
11,CN(C)C(=O)Nc1ccc(Cl)c(Cl)c1,inactive
12,CC(=O)OC[C@H]1O[C@@H](n2ncc(=O)[nH]c2=O)[C@H](OC(C)=O)[C@@H]1OC(C)=O,inactive
13,CCCCc1cc2ccccc2c(OCCN(C)C)n1,inactive
14,CN1CCN(CCC(=O)N2c3ccccc3Sc3ccc(C(F)(F)F)cc32)CC1,inactive
15,CN1CCN(C2=Nc3cc(F)ccc3Cc3ccccc32)CC1,inactive
16,CCCCN=C(N)N=C(N)N,inactive
17,CC(C)CCCC(C)N (stereo not given),inactive
